Hit rate of the full screen: of about 200,000 compounds, about 360 (0.18%) were called active. Rule as the data show it: active = inhibition above about 25%; inactive = the rest. For the sample, actives were picked, then their nearest neighbours and some compounds at random.
The molecules below were run against Toll-like receptor 4 (Homo sapiens) + Myeloid differentiation primary response protein MyD88 (Homo sapiens) (UniProt O00206+Q99836) (assay: disruptors of TLR4 binding to MyD88 – cell-based, HeLa CL3-4, BLA complementation, FRET ratio, primary screen (AID 861;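 also: 0% = vehicle and 100% = reference inhibitor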)). Details: HeLa CL3-4 TLR4/MyD88 BLA complementation, at 8.4 µM, stronger effect = higher value.
Toll-like receptor 4 (Homo sapiens) + Myeloid differentiation primary response protein MyD88 (Homo sapiens), sequence (O00206 whole entry, looked up): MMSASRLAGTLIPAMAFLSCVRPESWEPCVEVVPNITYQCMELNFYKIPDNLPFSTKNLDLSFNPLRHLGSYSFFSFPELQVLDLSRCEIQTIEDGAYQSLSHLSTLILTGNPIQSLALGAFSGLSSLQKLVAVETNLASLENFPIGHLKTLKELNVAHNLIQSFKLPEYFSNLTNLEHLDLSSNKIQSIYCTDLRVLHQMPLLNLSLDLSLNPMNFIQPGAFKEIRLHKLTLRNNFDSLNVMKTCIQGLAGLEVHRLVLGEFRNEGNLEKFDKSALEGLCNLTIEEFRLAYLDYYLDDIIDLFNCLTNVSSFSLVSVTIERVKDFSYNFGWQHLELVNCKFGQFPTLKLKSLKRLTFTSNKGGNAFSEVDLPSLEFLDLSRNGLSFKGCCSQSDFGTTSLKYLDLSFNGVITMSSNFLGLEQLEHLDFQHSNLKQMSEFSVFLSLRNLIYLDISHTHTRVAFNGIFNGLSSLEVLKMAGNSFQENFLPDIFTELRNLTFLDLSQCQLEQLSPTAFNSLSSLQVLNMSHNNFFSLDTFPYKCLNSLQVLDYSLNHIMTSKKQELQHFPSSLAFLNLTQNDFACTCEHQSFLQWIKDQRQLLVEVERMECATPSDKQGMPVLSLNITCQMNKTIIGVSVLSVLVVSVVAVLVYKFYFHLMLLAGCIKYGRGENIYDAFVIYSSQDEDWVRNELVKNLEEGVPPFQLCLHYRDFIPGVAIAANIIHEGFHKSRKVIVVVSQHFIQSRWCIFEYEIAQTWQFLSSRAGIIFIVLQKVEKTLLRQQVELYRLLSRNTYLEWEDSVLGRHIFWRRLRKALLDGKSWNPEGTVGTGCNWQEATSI
Toll-like receptor 4 (Homo sapiens) + Myeloid differentiation primary response protein MyD88 (Homo sapiens), sequence (Q99836 whole entry, looked up): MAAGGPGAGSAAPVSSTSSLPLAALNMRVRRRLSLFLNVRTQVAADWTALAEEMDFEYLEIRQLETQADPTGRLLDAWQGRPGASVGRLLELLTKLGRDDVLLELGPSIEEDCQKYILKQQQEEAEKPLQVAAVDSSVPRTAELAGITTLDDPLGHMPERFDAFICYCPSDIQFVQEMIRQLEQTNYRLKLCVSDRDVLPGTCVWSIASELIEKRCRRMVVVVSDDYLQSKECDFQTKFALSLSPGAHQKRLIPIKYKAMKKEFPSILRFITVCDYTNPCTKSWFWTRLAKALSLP

inhibition, inactive:
O=C(CN1CCCC1)N1CCN(c2ccccc2)CC1 -1.74%
CC(=O)Nc1ccc(NC(=O)COc2ccc(S(=O)(=O)NC(C)c3ccccc3)cc2)cc1 (configuration not stated) -6.49%
CC1CCN(c2ccc([N+](=O)[O-])cc2C(N)=O)CC1 12.4%
COC(=O)c1cc(C)sc1NC(=O)CC1Nc2ccccc2NC1=O (configuration not stated) 5%
CC1=NN(C(=O)CCc2ccccc2O)C(O)(C(F)(F)F)C1 (configuration not stated) -5.78%
O=C(OCC(=O)c1c[nH]c2ccccc12)c1cccc(O)c1 -10%
CCCCN(CC)C(=O)c1ccc2c(c1)OCO2 -2.02%
Cc1cc(C)c2c(n1)sc1c(=O)n(-c3ccccc3)c(=O)[nH]c12 13.9%
COCCNC(=O)NC(=O)COC(=O)C1(c2ccc(Cl)cc2)CC1 1.43%
O=C(Nc1ccccc1Cl)c1ccc2nsnc2c1 7.26%
C=C1c2cc(CC)ccc2NC(=O)N1c1ccc(C)cc1 1.66%
CCOc1ccc(-c2n[nH]c(=S)n2/N=C/c2cc3c(cc2[N+](=O)[O-])OCO3)cc1 -2.5%
Cc1ccc(OCc2nnc(SC3CCc4ccccc4C3=O)n2C)cc1 (configuration not stated) -13.3%
CC(C)CCN1C(=O)c2ccc(C(=O)Nc3cccc(S(N)(=O)=O)c3)cc2C1=O 1.58%
COc1ccccc1-c1nc(SC)n[nH]1 -2.94%
COc1ccc(S(=O)(=O)N2CN(CCc3ccc(OC)c(OC)c3)c3nc4ccccc4nc32)cc1 3.83%
CCOc1ccc(N2C(=O)/C(=C/c3ccc(C)o3)N(C)C2=S)cc1 -6.16%
Cc1ccc(Oc2cc(NC(=O)CCCn3nc(C)c([N+](=O)[O-])c3C)cc([N+](=O)[O-])c2)cc1 -10.9%
C=CCN(CC=C)CCOc1ccccc1[N+](=O)[O-] 9.15%
O=C(Cc1ccccc1)NCc1ccc(F)cc1 -9.59%
Cc1ccc(NC(=O)c2ccccn2)cc1S(=O)(=O)N1CCOCC1 -12.9%
CN(CCC1CCOCC1)Cc1cn[nH]c1-c1ccc(-c2ccccc2)cc1 -6.36%
O=C1Nc2ccccc2C12Nc1ccccc1S2 (configuration not stated) -1.86%
CSCCC(NS(=O)(=O)c1ccc2c(c1)oc(=O)n2C)C(=O)NC1CCCc2ccccc21 (configuration not stated) 7.47%
CCNC(=O)N1c2ccccc2Sc2ccccc21 7.55%
Cc1nccn1CCCNC(=O)CC1C(=O)NCCN1Cc1ccc(Cl)c(F)c1 (configuration not stated) -15.6%
COCCCNC(=S)NNC(=O)C(O)(c1ccccc1)c1ccccc1 1.88%
O=C(Nc1nnc(-c2ccco2)o1)c1ccc(S(=O)(=O)N2CCOCC2)cc1 9.33%
CC1=NN(c2cccc(Cl)c2)C(=O)C12CC(C)=C(C)CS2 (configuration not stated) 2.14%
CN(C)CCCN1C(=O)CSC1c1ccc([N+](=O)[O-])cc1 (configuration not stated) 2.09%
Oc1ccccc1C=NC1CCCCC1N=Cc1ccccc1O (configuration not stated) -2.31%
O=C(NC1CC1)C1CCCN(C(=O)NC2CCCCC2)C1 (configuration not stated) 5.9%
COC(=O)Cc1nc2ccccc2[nH]1 9.21%
CCOC(=O)c1[nH]cnc1C(=O)Nc1ccccc1C 4.26%
Cc1ccc(NC(=O)c2cc([N+](=O)[O-])ccc2Cl)c(O)c1 -13.5%
Cc1cccc(C(=O)Nc2ccccc2C(=O)NCc2cccnc2)c1 -0.85%
Cc1ccc(C)c(NC(=O)CCC(=O)N/N=C2/CC(=O)CC(C)(C)C2)c1 6.45%
COc1ccc(-c2[nH]ncc2/C=N/NC(=O)c2cc(Br)ccc2O)c(OC)c1 -5.73%
Fc1cccc2ncnc(OCc3ccccc3)c12 -8.75%
CN(C)c1ccc(C=NCCc2ccc(S(N)(=O)=O)cc2)cc1 -10.3%
Cc1cccc2cc(CN(Cc3cccs3)C(=S)NCc3ccco3)c(=O)[nH]c12 6.03%
Cc1ccccc1-n1cc(CNC(=O)CC2C(=O)NCCN2C/C=C/c2ccccc2)cn1 (configuration not stated) -13.3%
S=c1[nH]nc(-c2ccccc2)n1/N=C/c1c[nH]c2ccccc12 -1.22%
COc1ccccc1CC(=O)Nc1ccc(F)cc1F -14.3%
COc1cc(NC(=O)COC(=O)c2cnc(C)cn2)c(C)cc1[N+](=O)[O-] 0.72%
COc1ccc(-c2oc3ncn(Cc4ccco4)c(=N)c3c2-c2ccc(OC)cc2)cc1 -4.97%
O=C1CC(c2ccccc2)=NN1c1ccc([N+](=O)[O-])cc1 7.06%
CN(C)CCCCCN(C)Cc1cc2ccccc2o1 6.13%
COc1ccc(-c2onc(C)c2-c2ccc3c(c2)OCCO3)c(O)c1 1.48%
O=C(CNC1CCCCC1)NCC1(c2ccccc2)CCCC1 -4.02%
O=c1c2cc3c(=O)n(CC4CCCO4)c(=O)c3cc2c(=O)n1CC1CCCO1 (configuration not stated) 0.88%
Cn1nnnc1-c1cc(Cl)cc(Cl)c1 -10.5%
COc1cccc(OC)c1C(=O)Nc1ccc(Cc2ccncc2)cc1 13.9%
C/C=C/c1ccc(OCCOc2ccc(C=O)cc2OC)c(OC)c1 -6.21%
COCCCNC(=O)C1CCC(CNS(=O)(=O)c2ccc(OC)cc2)CC1 (configuration not stated) 3.23%
CCO/C=C1\C(=O)N(c2ccc(OCC)cc2)C(=O)c2ccccc21 5.91%
CC1CCN(C(=O)c2ccc(CSc3ccc(Cl)cc3)cc2)CC1 2.08%
Cc1cccc(C(=O)NC(=S)N2CCN(c3ccc([N+](=O)[O-])cc3)CC2)c1 -12.6%
CCc1cccc(CC)c1NC(=O)COc1ccccc1C(=O)c1cc(C#N)c(=O)n(C2CCCCC2)c1 -16.2%
O=C(/C=C/c1ccc(F)cc1)NCCNC(=O)/C=C/c1ccc(F)cc1 -2.71%
COc1cc(C(=S)NCc2ccccc2)cc(Br)c1O -2.71%
COc1cccc(OC)c1C(=O)NC(=S)Nc1ccc(N2CCOCC2)c(Cl)c1 -0.95%
CCc1cccc(NC(=O)CCC(=O)O)c1 -11%
O=C(Cn1nnc(-c2ccccc2)n1)N/N=C/c1ccc(-c2ccc(Cl)cc2)o1 8.21%
C=CCN1C(=O)C(O)(CC(=O)c2ccccn2)c2ccccc21 (configuration not stated) 0.55%
COc1ccc(F)c(-c2nc(CN3CCC(c4ccccc4)CC3)c(C)o2)c1 -6.39%
COC(CNC(=O)Cn1ncc2ccsc2c1=O)OC -15.6%
CC(=O)Nc1ccc(S(=O)(=O)NC(C)C(=O)OCC(=O)NC2CCCC2)cc1 (configuration not stated) -2.35%
COC(=O)C1=NN(c2ccccc2)C2C(=O)N(c3ccccc3OC)C(=O)C12 (configuration not stated) 0.17%
Cc1[nH]c2ccccc2c1/C=N\NC(=O)Cn1nnc(-c2ccccc2)n1 -5.01%
COc1ccc(Cc2nnc(N/N=C/c3ccccc3O)[nH]c2=O)cc1OC -8.91%
Cc1nc2ccccc2n1CC(=O)N/N=C/c1cccs1 -1.34%
Cc1nn(C)c(C)c1CN(C(=O)CCc1nnc(Cc2c[nH]c3ccccc23)o1)C(C)C -4.71%
CCn1c2ccccc2c2cc(NC(=O)C/C(C)=N/NC(=O)c3ccccc3N)ccc21 -6.09%
CCN(CC)c1ccc2cc(C(=O)O)c(=O)oc2c1 2.27%
O=C(CO/N=C/c1ccccc1OC(F)F)NC1CCCC1 16.4%
Cc1ccc2[nH]c(=O)c(CN3CCCCC3)c(-c3ccccc3)c2c1 16.6%
CCOc1ccc(-n2cnnn2)cc1S(=O)(=O)N1CCC(C)CC1C (configuration not stated) -2.33%
CCN1CCC2(CCN(Cc3cn[nH]c3-c3ccc(OC)c(F)c3)C2)C1 (configuration not stated) -1.36%
CCCNC(=S)N1CCCC(c2nc3ccccc3[nH]2)C1 (configuration not stated) -4.57%
Cc1ccnc2nc(C(=O)OCC(=O)N(CC(C)C)CC(C)C)nn12 -2.14%
Cn1cccc1C(C#N)c1ccccc1C#N (configuration not stated) 2.41%
CSC(=S)N/N=C/c1c[nH]c2ccccc12 -16.8%
CC(C)(C)NC(=O)NC(=O)COC(=O)Cc1ccc(Cl)cc1Cl 16.8%
COc1cc(OC)c(C(=O)Nc2ccccc2-c2ccccc2)cc1OC -14%
COc1ccc(C2CC(c3cccs3)=NN2c2ccccc2)cc1 (configuration not stated) 0.51%
Cc1cccc(C)c1NC(=O)C1CCCN1C(=O)OC(C)(C)C (configuration not stated) -1.58%
CCOC(=O)CSc1nc(C)cc2c1C(=O)OC2 8.27%
CNc1nc(Nc2ccc(C)c(Cl)c2)nc(N)c1[N+](=O)[O-] -5.76%
CCOc1ccc(NC(=O)CN(C)CC(=O)NC(C)c2ccccc2)cc1OCC (configuration not stated) -3.92%
Cc1ccccc1OCCOc1ccc([N+](=O)[O-])cc1/C=N/n1cnnc1 -17.5%

inhibition, active:
CCN(CC)c1ccc2oc(=O)c(C)nc2c1 26.6%
CCc1ccc2c(c1)C1(NN=C(c3ccccc3)S1)C(=O)N2 (configuration not stated) 25.3%
O=C1NC(=O)C2C1C(c1ccc([N+](=O)[O-])cc1)=NN2Cc1ccccc1 (configuration not stated) 44.1%
Cc1nc(Cl)c2oc3ccccc3c2n1 35.2%
Cc1cccc(COc2ccccc2/C=N/Nc2ccc([N+](=O)[O-])cc2)c1 28.7%
O=C(/C=C/c1ccc(N2CCOCC2)cc1)c1ccccc1 27.9%

Source: PubChem BioAssay AID861 (The Scripps Research Institute Molecular Screening Center, 2007)
